The nature of assay [1]: NCI Yeast Anticancer Drug Screen. Data for the rad50 strain (AID 155).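 Note: 0% = growth of vehicle-only cultures of the same strain.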 To be noted: S. cerevisiae rad50 strain growth inhibition, active compounds read high. The gist of the method:
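Yeast carrying a defined DNA repair defect were exposed to test compounds, and growth was compared with vehicle-treated controls to give percent inhibition.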

Assay [2] in a line: NCI Yeast Anticancer Drug Screen. Data for the mec2-1 strain (AID 157). The settings on record: S. cerevisiae mec2-1 strain, active compounds read high. The gist of the method: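 Each compound was tested on mec2-1 yeast, a strain altered in DNA damage repair or cell cycle control. Growth inhibition is reported relative to vehicle.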
Assay [3] in a line: NCI Yeast Anticancer Drug Screen. Data for the sgs1 mgt1 strain (AID 161).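 Note: 0% = growth of cultures given vehicle only.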 To be noted: S. cerevisiae sgs1 mgt1 strain, active compounds read high. The gist of the method:
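Mutant yeast exposed to compound; growth scored against vehicle-only wells.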

Assay [4] can be described thus: NCI Yeast Anticancer Drug Screen. Data for the cln2 rad14 strain (AID 165).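 Note: 0% = growth equal to vehicle treated cultures.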 To be noted: S. cerevisiae cln2 rad14 strain, active compounds read high. The gist of the method: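 Test compounds were added to cln2 rad14 yeast cultures; inhibition of growth was then determined by comparison with vehicle treatment.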
Assay [5] in a line: NCI Yeast Anticancer Drug Screen. Data for the bub3 strain (AID 167). To be noted: S. cerevisiae bub3 mutant strain, active compounds read high. Put shortly: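 Compounds were applied to a genetically altered yeast strain carrying a cell-cycle control defect. Growth inhibition was scored against vehicle-treated controls.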
Assay [6] in a line: NCI Yeast Anticancer Drug Screen. Data for the mlh1 rad18 strain (AID 175). The settings on record: S. cerevisiae mlh1 rad18 strain growth inhibition, active compounds read high. The gist of the method:
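Inhibition values reflect reduced growth of mutant yeast versus vehicle-treated controls following compound exposure; the mutations affect DNA damage repair.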

Setting [7] is: at 5.0 µM (retest, dose inferred, filed as 0.5).
The mark [8] stands for this setting: at 50.0 µM (retest, dose inferred, filed as 5.0).

This is part of a sample that, as a whole, favours compounds with a hit. Of some 79,000 tested, about 15% had one in any assay. Values without a mark were called inactive. The source made the active and inactive calls. Cut-off read from the data, not from the text of the source: active = growth inhibition above about 70%; inactive = the rest.

With `O=P(Oc1ccccc1)(Oc1ccccc1)Oc1ccccc1Cl`, the growth inhibition is 5% in assay [1] (setting [7]); 0% in assay [1] (setting [8]); 29.4% in assay [1] (at 50.0 µM); 3% in assay [2] (setting [7]); -8% in assay [2] (setting [8]); 0.05% in assay [2] (at 50.0 µM). For the same compound, the growth inhibition in assay [3] (setting [7]) is -4%; in assay [3] (setting [8]) it was 4%; in assay [3] (at 50.0 µM), 13.6%; in assay [4] (setting [7]), 0%; in assay [4] (setting [8]) it was -14%; in assay [4] (at 50.0 µM), -6.1%. Also, the growth inhibition is 2% in assay [5] (setting [7]); 28% in assay [5] (setting [8]); 66.5% in assay [5] (at 50.0 µM); -13% in assay [6] (setting [7]); -3% in assay [6] (setting [8]); 51.6% in assay [6] (at 50.0 µM).

Regarding `O=P1(N2CCOCC2)OC(c2ccccc2)=CCN1c1ccccc1` (configuration not stated), the growth inhibition in assay [1] (setting [7]) was 3%; in assay [1] (setting [8]) it was 4%; in assay [1] (at 50.0 µM), -0.15%; in assay [2] (setting [7]), -1%; in assay [2] (setting [8]), -1%; in assay [2] (at 50.0 µM), 47.1%. Also, the growth inhibition is 5% in assay [3] (setting [7]); 81% (active) in assay [3] (setting [8]); 24.6% in assay [3] (at 50.0 µM); -1% in assay [4] (setting [7]); -2% in assay [4] (setting [8]); 39% in assay [4] (at 50.0 µM). The growth inhibition in assay [5] (setting [7]) is 3%; in assay [5] (setting [8]) it was 25%; in assay [5] (at 50.0 µM) it was 10.3%; in assay [6] (setting [7]), -1%; in assay [6] (setting [8]), 3%; in assay [6] (at 50.0 µM), -3.45%.

For `CCC1(O)C(=O)OCc2c1cc1n(c2=O)Cc2cc3cc4c(cc3nc2-1)OCO4` (configuration not stated), the growth inhibition in assay [1] (setting [7]) is 97% (active); in assay [1] (setting [8]), 92% (active); in assay [1] (at 50.0 µM), 86.6% (active); in assay [2] (setting [7]) it was 98% (active); in assay [2] (setting [8]), 96% (active); in assay [2] (at 50.0 µM), 86.3% (active). The growth inhibition is 97% (active) in assay [3] (setting [7]); 96% (active) in assay [3] (setting [8]); 85.2% (active) in assay [3] (at 50.0 µM); 90% (active) in assay [4] (setting [7]); 91% (active) in assay [4] (setting [8]); 73% (active) in assay [4] (at 50.0 µM). For the same compound, the growth inhibition is 92% (active) in assay [5] (setting [7]); 89% (active) in assay [5] (setting [8]); 90% (active) in assay [5] (at 50.0 µM); 93% (active) in assay [6] (setting [7]); 79% (active) in assay [6] (setting [8]); 92.7% (active) in assay [6] (at 50.0 µM).

In the case of `O=NN(CC(=O)O)c1ncccn1`, the growth inhibition in assay [1] (setting [7]) was -1%; in assay [1] (setting [8]), 0%; in assay [1] (at 50.0 µM), -6.25%; in assay [2] (setting [7]) it was -3%; in assay [2] (setting [8]) it was 0%; in assay [2] (at 50.0 µM), 1.45%. Also, the growth inhibition in assay [3] (setting [7]) was -2%; in assay [3] (setting [8]), -3%; in assay [3] (at 50.0 µM), -8.05%; in assay [4] (setting [7]), -6%; in assay [4] (setting [8]), 1%; in assay [4] (at 50.0 µM) it was 36.7%. For the same compound, the growth inhibition in assay [5] (setting [7]) was -2%; in assay [5] (setting [8]), 0%; in assay [5] (at 50.0 µM) it was -13.4%; in assay [6] (setting [7]) it was -1%; in assay [6] (setting [8]), -2%; in assay [6] (at 50.0 µM), 29.4%.

As to `C[C@H]1CC[C@@]2(NC1)O[C@H]1C[C@H]3[C@@H]4CC[C@H]5C[C@@H](O)CC[C@]5(C)[C@H]4CC[C@]3(C)[C@H]1[C@@H]2C`, the growth inhibition in assay [1] (setting [7]) was 42%; in assay [1] (setting [8]), 96% (active); in assay [1] (at 50.0 µM) it was 92.2% (active); in assay [2] (setting [7]), 27%; in assay [2] (setting [8]) it was 98% (active); in assay [2] (at 50.0 µM), 93.8% (active). Further, the growth inhibition in assay [3] (setting [7]) was 66%; in assay [3] (setting [8]), 99% (active); in assay [3] (at 50.0 µM), 93.5% (active); in assay [4] (setting [7]) it was 54%; in assay [4] (setting [8]), 98% (active); in assay [4] (at 50.0 µM) it was 91.5% (active). Further, the growth inhibition is 64% in assay [5] (setting [7]); 99% (active) in assay [5] (setting [8]); 92.5% (active) in assay [5] (at 50.0 µM); 33% in assay [6] (setting [7]); 98% (active) in assay [6] (setting [8]); 86.8% (active) in assay [6] (at 50.0 µM).

Turning to `CCC(C)c1cnc(CC(C)C)c(=O)n1O` (configuration not stated), the growth inhibition in assay [1] (setting [7]) is 87% (active); in assay [1] (setting [8]), 99% (active); in assay [1] (at 50.0 µM) it was 91% (active); in assay [2] (setting [7]), 26%; in assay [2] (setting [8]), 99% (active); in assay [2] (at 50.0 µM) it was 88.8% (active). Besides, the growth inhibition in assay [3] (setting [7]) was 75% (active); in assay [3] (setting [8]), 98% (active); in assay [3] (at 50.0 µM) it was 90% (active); in assay [4] (setting [7]), 68%; in assay [4] (setting [8]), 98% (active); in assay [4] (at 50.0 µM), 86.3% (active). Further, the growth inhibition in assay [5] (setting [7]) was 59%; in assay [5] (setting [8]) it was 98% (active); in assay [5] (at 50.0 µM), 90.7% (active); in assay [6] (setting [7]) it was 73% (active); in assay [6] (setting [8]), 99% (active); in assay [6] (at 50.0 µM), 89.6% (active).

With `Oc1c(Cl)cc(Cl)cc1Cl.[Cu+2]`, the growth inhibition is 6% in assay [1] (setting [7]); 95% (active) in assay [1] (setting [8]); 99.7% (active) in assay [1] (at 50.0 µM); -28% in assay [2] (setting [7]); 98% (active) in assay [2] (setting [8]); 99.5% (active) in assay [2] (at 50.0 µM). The growth inhibition is -4% in assay [3] (setting [7]); 94% (active) in assay [3] (setting [8]); 99.8% (active) in assay [3] (at 50.0 µM); -9% in assay [4] (setting [7]); 97% (active) in assay [4] (setting [8]); 98.2% (active) in assay [4] (at 50.0 µM). Further, the growth inhibition in assay [5] (setting [7]) is -10%; in assay [5] (setting [8]), 97% (active); in assay [5] (at 50.0 µM), 99.5% (active); in assay [6] (setting [7]), 0%; in assay [6] (setting [8]), 98% (active); in assay [6] (at 50.0 µM), 99.3% (active).

In the case of `[Se]C1=NCCN1`, the growth inhibition in assay [1] (setting [7]) is 6%; in assay [1] (setting [8]) it was 53%; in assay [1] (at 50.0 µM), 94.6% (active); in assay [2] (setting [7]) it was 7%; in assay [2] (setting [8]), 34%; in assay [2] (at 50.0 µM) it was 92.3% (active). Moreover, the growth inhibition in assay [3] (setting [7]) is 3%; in assay [3] (setting [8]), 39%; in assay [3] (at 50.0 µM) it was 95.6% (active); in assay [4] (setting [7]), 6%; in assay [4] (setting [8]), 48%; in assay [4] (at 50.0 µM), 77.8% (active). The growth inhibition in assay [5] (setting [7]) is 4%; in assay [5] (setting [8]), 96% (active); in assay [5] (at 50.0 µM), 84% (active); in assay [6] (setting [7]) it was 6%; in assay [6] (setting [8]), 89% (active); in assay [6] (at 50.0 µM), 92.2% (active).

On to `CC(C)c1ccc(C(C)C)c(C(=O)CN2CCOCC2)c1`, for which the growth inhibition in assay [1] (setting [7]) is 4%; in assay [1] (setting [8]) it was 13%; in assay [1] (at 50.0 µM) it was 41.1%; in assay [2] (setting [7]) it was 8%; in assay [2] (setting [8]), 34%; in assay [2] (at 50.0 µM) it was 34.8%. Moreover, the growth inhibition in assay [3] (setting [7]) was 3%; in assay [3] (setting [8]) it was 19%; in assay [3] (at 50.0 µM), 42.6%; in assay [4] (setting [7]), -1%; in assay [4] (setting [8]) it was 2%; in assay [4] (at 50.0 µM) it was -3.3%. The growth inhibition is 3% in assay [5] (setting [7]); 17% in assay [5] (setting [8]); 97.8% (active) in assay [5] (at 50.0 µM); 5% in assay [6] (setting [7]); 20% in assay [6] (setting [8]); 35.4% in assay [6] (at 50.0 µM).

These data come from PubChem BioAssay (NCI).
